# PubChem BioAssay (Tox21)
# Unmarked numbers belong to inactive results. Results filed as inconclusive are left out. A call without a number means that no potency is given here. Active and inactive are the calls of the source. Unless noted, calls come from the whole dose curve; as a rule, active = well fitted curve in the direction sought with a large enough effect in the repeat runs; inconclusive = weak or mixed curves; inactive = no such curve, though single readings can be large; an effect the other way counts as inactive or inconclusive.
# Key:
# [1] = target: Estrogen receptor beta (Homo sapiens) (UniProt Q92731); experiment: qHTS assay to identify small molecule agonists of the estrogen receptor beta (ER-beta) signaling pathway (AID 1259377; active = well fitted activation curve with a large enough effect in the signal ratio in the repeat runs, not every such curve was filed as active; the % refers to the signal ratio)
# Procedure, shortened: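 qHTS in ER-beta-UAS-bla HEK293T cells: 6 hr settling, then 16 hr compound at 37C, then LiveBLAzer substrate 2 h at RT before fluorescence reading.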
# [2] = target: Estrogen receptor beta (Homo sapiens) (UniProt Q92731); experiment: qHTS assay to identify small molecule antagonists of the estrogen receptor beta (ER-beta) signaling pathway (AID 1259378; active = well fitted inhibition curve with a large enough effect in the signal ratio in the repeat runs, not every such curve was filed as active; the % refers to the signal ratio)
# Procedure, shortened: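 Antagonist mode: compounds added to beta-lactamase reporter HEK293T ER-beta-UAS cells stimulated with E2 (1nM final), 16 hr at 37C. LiveBLAzer B/G FRET substrate, 2 hours room temperature, fluorescence read-out.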
# [3] = qHTS assay to identify small molecule agonists of the androgen receptor (AR) signaling pathway in the presence of an antagonist - cell viability counter screen (AID 1259379);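 note: MDA-kb2 human breast cancer cells carrying an MMTV luciferase reporter; series mostly up to about 92 µM; nearly all actives have a fitted effect of over 25% in size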
# Procedure, shortened: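 Nilutamide-containing (3.0uM final) MDA-kb2 cultures, 3,000 cells/well, were treated with compounds across 15 concentrations. After 16 hr at 37C with no CO2, cell viability was determined by CellTiter-Fluor fluorescence in the luciferase assay wells.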
# [4] = qHTS assay to identify small molecule agonists of the estrogen receptor beta (ER-beta) signaling pathway - cell viability counter screen (AID 1259380); note: nearly all actives have a fitted effect of over 30% in size
# Procedure, shortened: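 Steps: plate ER-beta-UAS-bla HEK293T cells, rest 6 hr; add compounds in DMSO; incubate 16 hr at 37C, 5% CO2; add FRET substrate 2 hr; add CellTiter-Glo, wait 30 min at room temperature; read luminescence.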
# [5] = qHTS assay to identify small molecule antagonists of the estrogen receptor beta (ER-beta) signaling pathway - cell viability counter screen (AID 1259382);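 note: HEK293T cells carrying ER-beta-UAS-bla reporter stimulated with estradiol; series mostly up to about 92 µM; nearly all actives have a fitted effect of over 55% in size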
# Procedure, shortened: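 Viability is scored by CellTiter-Glo luminescence (30 min, room temperature) in ER-beta-UAS-bla HEK293T wells already read for reporter fluorescence. Compound exposure lasts 16 hr at 37C alongside 1nM 17-beta-estradiol in charcoal-stripped serum medium.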
# [6] = target: Estrogen receptor (Homo sapiens) (UniProt P03372); experiment: qHTS assay to identify small molecule agonists of the estrogen receptor alpha (ER-alpha) signaling pathway in the presence of an antagonist (AID 1259383; calls by dose curve; note: top concentration of the series differs between compounds; nearly all actives have a fitted effect of over 15% in size)
# Procedure, shortened: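 Readout was ERE-driven luciferase luminescence in VM7Luc4E2 cells, which express full-length ER-alpha endogenously. Compounds were tested at 15 concentrations for 22hr alongside 10.0nM ICI-182,780 (final concentration).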
# [7] = qHTS assay to identify small molecule agonists or antagonists of the thyroid stimulating hormone receptor (TSHR) signaling pathway - wild type cell line counter screen (AID 1259384; calls by dose curve)
# Procedure, shortened: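 Counter screen in untransfected Hek293: compounds (15-point titration, triplicate) plus phosphodiesterase inhibitor Ro20-1724 added after 18 h plating; 30 min RT. Intracellular cAMP via competitive d2/cryptate immunoassay, 1 h incubation.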
# [8] = target: Thyrotropin receptor (Homo sapiens) (UniProt P16473); experiment: qHTS assay to identify small molecule antagonists of the thyroid stimulating hormone receptor (TSHR) signaling pathway (AID 1259385; calls by dose curve; note: nearly all actives have a fitted effect of over 20% in size)
# Procedure, shortened: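 Antagonist mode: compound-treated TSHR-expressing HEK293 cells were stimulated with 1.5 ng/mL TSH (final) in presence of Ro20-1724 for 30 min at RT. HTRF cAMP detection after 1 h; each compound tested at 15 concentrations, triplicate.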
# [9] = qHTS assay to identify small molecule agonists of the estrogen receptor alpha (ER-alpha) signaling pathway in the presence of an antagonist - cell viability counter screen (AID 1259386);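 note: series mostly up to about 92 µM; cells exposed to compounds for 22 h at 37 °C before the viability read; nearly all actives have a fitted effect of over 30% in size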
# Procedure, shortened: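 In this counter screen, compound effects on VM7Luc4E2 viability were tested in the presence of the antagonist ICI-182,780 at 10.0nM final. Compounds were dosed at 15 concentrations, exposure lasted 22hr, and the CellTiter-Fluor signal was read.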
# [10] = target: Progesterone receptor (Homo sapiens) (UniProt P06401); experiment: qHTS assay to identify small molecule agonists of the progesterone receptor (PR) signaling pathway (AID 1346784; calls by dose curve; note: nearly all actives have a fitted effect of over 30% in size)
# Procedure, shortened: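 Fluorescence from LiveBLAzer B/G FRET substrate cleavage (2 hr, RT) reported PR activation in PR-UAS-bla HEK 293T cells treated 16 hr at 37C/5% CO2 with compounds; medium contained 2% charcoal-stripped FBS.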
# [11] = target: Progesterone receptor (Homo sapiens) (UniProt P06401); experiment: qHTS assay to identify small molecule antagonists of the progesterone receptor (PR) signaling pathway (AID 1346795; active = well fitted inhibition curve with a large enough effect in the signal ratio in the repeat runs, not every such curve was filed as active; the % refers to the signal ratio)
# Procedure, shortened: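 Fluorescence intensity measured 2 hr after adding beta-lactamase FRET substrate to PR-UAS-bla HEK293T cells that had been co-treated 16 hr with compound and 1 nM R5020 (final concentration) in 2% charcoal-stripped FBS.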
# [12] = qHTS assay to identify small molecule antagonists of the progesterone receptor (PR) signaling pathway - cell viability counter screen (AID 1346798); note: series mostly up to about 92 µM; nearly all actives have a fitted effect of over 50% in size
# Procedure, shortened: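 CellTiter-Glo luminescence; PR-UAS-bla HEK293T, 3,000 cells/well; compound + R5020, 16 hr, 37C/5% CO2; 30 min RT before read.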
# [13] = qHTS assay to identify small molecule agonists of the progesterone receptor (PR) signaling pathway - cell viability counter screen (AID 1346799; calls by dose curve; note: nearly all actives have a fitted effect of over 45% in size)
# Procedure, shortened: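 In parallel with the beta-lactamase readout, cytotoxicity toward PR-UAS-bla HEK293T cells was measured by CellTiter-Glo luminescence following 16 hr compound incubation in 2% charcoal-stripped FBS medium.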
# [14] = qHTS assay to identify small molecule antagonists of the TGF-beta/Smad signaling pathway - cell viability counter screen (AID 1346824); note: nearly all actives have a fitted effect of over 50% in size
# Procedure, shortened: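 Cytotoxicity counter-screen run in the same wells as the beta-lactamase Smad reporter read: CellTiter-Glo luminescence after 30 min at room temperature. HEK 293T SBE-bla cells had 5 hr compound exposure at 37 C with TGF-beta1 (0.25 ng/mL stock).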
# [15] = qHTS assay to identify small molecule agonists of the TGF-beta/Smad signaling pathway - cell viability counter screen (AID 1346829); note: top concentration of the series differs between compounds; nearly all actives have a fitted effect of over 45% in size
# Procedure, shortened: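 Compound-treated SBE-bla HEK 293T cells (5 hr, 37 C) were assessed for viability with CellTiter-Glo in parallel with the reporter read.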
# [16] = qHTS assay to identify small molecule agonists of the TGF-beta/Smad signaling pathway (AID 1346859; active = well fitted activation curve with a large enough effect in the signal ratio in the repeat runs, not every such curve was filed as active; the % refers to the signal ratio; note: series mostly up to about 77 µM)
# Procedure, shortened: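 After overnight seeding, SBE-bla HEK 293T cells are dosed with compounds in DMSO and kept 5 hr at 37 C, 5% CO2. LiveBLAzer-type FRET substrate is then applied for 2 hr at room temperature.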
# [17] = target: Thyrotropin-releasing hormone receptor (Homo sapiens) (UniProt P34981); experiment: qHTS assay to identify small molecule antagonists of the thyrotropin-releasing hormone receptor (TRHR) signaling pathway (AID 1346877; active = well fitted inhibition curve with a large enough effect in the repeat runs, not every such curve was filed as active; note: series mostly up to about 51 µM)
# Procedure, shortened: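 Kinetic fluorescence (3 min, 1 s resolution) following stimulation with TRH at 1 nM final; HEK293 cells bearing human TRHR; 5 min compound preincubation at RT; concentration-response over 15 points, triplicates.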
# [18] = target: Thyrotropin-releasing hormone receptor (Homo sapiens) (UniProt P34981); experiment: qHTS assay to identify small molecule agonists of the thyrotropin-releasing hormone receptor (TRHR) signaling pathway (AID 1346891; calls by dose curve;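 note: HEK293 cells expressing TRHR with calcium dye readout; series mostly up to about 58 µM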)
# Procedure, shortened: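 Compounds were tested as agonists at 15 concentrations, in triplicate, on TRHR-Hek293 cells; calcium-sensitive dye fluorescence was recorded for 3 min following addition.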
# [19] = Human pregnane X receptor (PXR) small molecule agonists, qHTS cell viability counter screen (AID 1346977); note: nearly all actives have a fitted effect of over 50% in size
# Procedure, shortened: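 Viability counter screen: CellTiter-Fluor signal in PXR-Luc HepG2 cells, 24hr compound exposure, 37C, 5% CO2.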
# [20] = qHTS assay to identify small molecule antagonists of the sonic hedgehog signaling (Shh) pathway (AID 1259369; calls by dose curve; note: nearly all actives have a fitted effect of over 45% in size; note: potency is the fitted concentration of half-maximal effect)
# Procedure, shortened: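 Stable Gli1-Luc reporter NIH/3T3 clone; quantitative HTS in stimulated mode with conditioned medium. Luminescence measured after 24hr compound treatment at 37 C.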
# Thyrotropin receptor (Homo sapiens), sequence (P16473 whole entry, looked up): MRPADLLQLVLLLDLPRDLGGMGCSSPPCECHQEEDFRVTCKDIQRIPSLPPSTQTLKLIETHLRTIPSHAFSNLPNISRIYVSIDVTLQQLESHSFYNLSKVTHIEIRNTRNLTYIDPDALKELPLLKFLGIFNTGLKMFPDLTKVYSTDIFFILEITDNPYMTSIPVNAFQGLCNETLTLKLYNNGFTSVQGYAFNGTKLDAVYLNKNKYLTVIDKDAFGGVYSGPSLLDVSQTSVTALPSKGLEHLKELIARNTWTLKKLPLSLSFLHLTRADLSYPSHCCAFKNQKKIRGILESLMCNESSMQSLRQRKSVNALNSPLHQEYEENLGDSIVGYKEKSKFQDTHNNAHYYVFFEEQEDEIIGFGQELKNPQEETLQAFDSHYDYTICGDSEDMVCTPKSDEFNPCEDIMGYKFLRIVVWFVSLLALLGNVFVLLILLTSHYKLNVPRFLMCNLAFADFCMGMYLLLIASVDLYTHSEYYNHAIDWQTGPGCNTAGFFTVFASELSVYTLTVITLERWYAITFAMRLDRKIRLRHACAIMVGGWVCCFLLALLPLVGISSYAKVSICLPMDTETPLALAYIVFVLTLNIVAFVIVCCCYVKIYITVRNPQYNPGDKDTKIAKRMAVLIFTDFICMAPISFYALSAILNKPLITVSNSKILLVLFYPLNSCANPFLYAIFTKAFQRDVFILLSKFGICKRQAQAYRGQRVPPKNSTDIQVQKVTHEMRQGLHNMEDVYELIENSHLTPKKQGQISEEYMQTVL
# Estrogen receptor beta (Homo sapiens), sequence (Q92731 whole entry, looked up): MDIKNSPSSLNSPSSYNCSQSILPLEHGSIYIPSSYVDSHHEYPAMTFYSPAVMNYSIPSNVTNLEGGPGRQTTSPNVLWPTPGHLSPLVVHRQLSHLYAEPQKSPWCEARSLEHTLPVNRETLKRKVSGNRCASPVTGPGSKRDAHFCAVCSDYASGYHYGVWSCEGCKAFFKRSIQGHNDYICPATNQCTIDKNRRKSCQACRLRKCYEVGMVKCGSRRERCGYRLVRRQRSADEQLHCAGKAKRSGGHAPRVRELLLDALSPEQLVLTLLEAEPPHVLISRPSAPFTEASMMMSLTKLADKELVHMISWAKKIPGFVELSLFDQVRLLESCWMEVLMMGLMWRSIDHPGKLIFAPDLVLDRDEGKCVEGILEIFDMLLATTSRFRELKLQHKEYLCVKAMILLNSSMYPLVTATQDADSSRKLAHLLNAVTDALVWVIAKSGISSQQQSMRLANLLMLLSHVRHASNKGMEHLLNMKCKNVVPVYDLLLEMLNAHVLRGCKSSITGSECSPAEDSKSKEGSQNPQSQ
# Thyrotropin-releasing hormone receptor (Homo sapiens), sequence (P34981 whole entry, looked up): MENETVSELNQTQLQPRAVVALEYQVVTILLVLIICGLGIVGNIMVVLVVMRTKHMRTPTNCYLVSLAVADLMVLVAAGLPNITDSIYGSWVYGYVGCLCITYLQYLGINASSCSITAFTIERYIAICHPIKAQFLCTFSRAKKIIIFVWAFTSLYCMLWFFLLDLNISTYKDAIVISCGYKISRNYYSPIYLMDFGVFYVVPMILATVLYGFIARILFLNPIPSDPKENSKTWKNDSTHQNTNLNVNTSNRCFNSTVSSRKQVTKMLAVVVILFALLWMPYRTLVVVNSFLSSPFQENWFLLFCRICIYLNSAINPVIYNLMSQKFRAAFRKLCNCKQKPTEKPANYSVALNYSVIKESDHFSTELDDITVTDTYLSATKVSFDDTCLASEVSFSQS
# Progesterone receptor (Homo sapiens), sequence (P06401 whole entry, looked up): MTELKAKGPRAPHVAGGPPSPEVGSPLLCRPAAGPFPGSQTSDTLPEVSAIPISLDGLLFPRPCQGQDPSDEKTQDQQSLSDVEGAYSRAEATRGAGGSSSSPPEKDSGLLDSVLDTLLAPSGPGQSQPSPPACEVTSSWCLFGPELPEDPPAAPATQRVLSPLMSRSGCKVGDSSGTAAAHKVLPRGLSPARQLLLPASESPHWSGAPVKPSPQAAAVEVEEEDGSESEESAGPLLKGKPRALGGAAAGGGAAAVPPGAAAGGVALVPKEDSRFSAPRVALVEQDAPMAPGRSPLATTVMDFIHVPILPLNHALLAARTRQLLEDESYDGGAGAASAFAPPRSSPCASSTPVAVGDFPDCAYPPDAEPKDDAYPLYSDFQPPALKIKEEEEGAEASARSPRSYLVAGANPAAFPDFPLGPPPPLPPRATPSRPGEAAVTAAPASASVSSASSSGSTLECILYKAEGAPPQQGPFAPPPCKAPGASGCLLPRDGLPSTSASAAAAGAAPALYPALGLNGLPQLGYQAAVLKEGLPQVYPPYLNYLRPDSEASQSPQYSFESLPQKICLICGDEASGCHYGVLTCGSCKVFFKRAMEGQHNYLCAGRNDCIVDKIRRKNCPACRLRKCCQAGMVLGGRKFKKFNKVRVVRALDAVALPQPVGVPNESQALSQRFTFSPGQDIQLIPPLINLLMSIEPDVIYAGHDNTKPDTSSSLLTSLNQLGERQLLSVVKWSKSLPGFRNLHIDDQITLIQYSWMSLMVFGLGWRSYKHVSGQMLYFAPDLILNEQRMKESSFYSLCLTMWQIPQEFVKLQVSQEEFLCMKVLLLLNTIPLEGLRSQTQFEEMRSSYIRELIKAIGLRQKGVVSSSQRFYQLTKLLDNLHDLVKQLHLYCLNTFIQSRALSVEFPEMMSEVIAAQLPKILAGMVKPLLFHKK
# Estrogen receptor (Homo sapiens), sequence (P03372 whole entry, looked up): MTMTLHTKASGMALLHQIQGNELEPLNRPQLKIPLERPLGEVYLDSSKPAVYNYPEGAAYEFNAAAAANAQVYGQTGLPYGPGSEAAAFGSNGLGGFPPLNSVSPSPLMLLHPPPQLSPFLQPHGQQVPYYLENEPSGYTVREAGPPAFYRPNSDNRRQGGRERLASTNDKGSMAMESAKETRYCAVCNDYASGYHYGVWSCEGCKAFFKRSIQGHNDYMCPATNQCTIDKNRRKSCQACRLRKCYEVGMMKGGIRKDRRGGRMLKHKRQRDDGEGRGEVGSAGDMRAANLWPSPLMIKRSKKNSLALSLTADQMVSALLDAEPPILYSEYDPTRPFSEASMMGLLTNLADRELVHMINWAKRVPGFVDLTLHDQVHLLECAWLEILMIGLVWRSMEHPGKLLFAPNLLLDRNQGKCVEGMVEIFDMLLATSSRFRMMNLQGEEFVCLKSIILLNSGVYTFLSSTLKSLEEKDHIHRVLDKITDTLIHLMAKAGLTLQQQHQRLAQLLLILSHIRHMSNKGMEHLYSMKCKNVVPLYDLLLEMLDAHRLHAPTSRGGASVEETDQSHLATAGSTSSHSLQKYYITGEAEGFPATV
structure (smiles),measurement,setting,value
COc1ccccc1OCC(O)CN1CCN(CC(=O)Nc2c(C)cccc2C)CC1 (stereo not given),outcome,[1],inactive
same,outcome,[2],inactive
same,Potency,[3],inactive
same,Potency,[4],inactive
same,Potency,[5],inactive
same,Potency,[6],inactive
same,outcome,[7],inactive
same,Potency,[8],inactive
same,Potency,[9],inactive
same,Potency,[10],inactive
same,Potency,[11],inactive
same,Potency,[12],inactive
same,Potency,[13],inactive
same,Potency,[14],inactive
same,outcome,[15],inactive
same,outcome,[16],inactive
same,outcome,[17],inactive
same,outcome,[18],inactive
same,Potency,[19],inactive
OC(CCN1CCCCC1)(c1ccccc1)C1CC2C=CC1C2 (stereo not given),Potency,[20],16.8 µM (active)
same,Potency,[5],inactive
same,Potency,[6],inactive
same,Potency,[9],inactive
same,Potency,[10],inactive
same,Potency,[11],inactive
same,Potency,[12],inactive
same,Potency,[14],inactive
same,outcome,[15],inactive
same,outcome,[16],inactive
same,outcome,[17],inactive
same,outcome,[18],inactive
NS(=O)(=O)c1cc(C(=O)O)cc(N2CCCC2)c1Oc1ccccc1,Potency,[20],inactive
same,Potency,[3],inactive
same,Potency,[5],inactive
same,Potency,[6],inactive
same,outcome,[7],inactive
same,Potency,[8],inactive
same,Potency,[9],inactive
same,Potency,[10],inactive
same,Potency,[11],inactive
same,Potency,[14],inactive
same,outcome,[15],inactive
same,outcome,[16],inactive
same,outcome,[17],inactive
same,outcome,[18],inactive
same,Potency,[19],inactive
Cc1cccn2c(=O)c(-c3nnn[nH]3)cnc12,outcome,[1],inactive
same,"activity, negative = inhibition",[2],3.16% [at 19 µM]
same,"activity change, negative = cytotoxicity",[3],1.69% [at 19 µM]
same,"activity change, negative = cytotoxicity",[5],-8.96% [at 19 µM]
same,activation,[6],-1.22% [at 19 µM]
same,"activity change, negative = inhibition",[8],-4.29% [at 19 µM]
same,"activity change, negative = cytotoxicity",[9],5.01% [at 19 µM]
same,activation,[10],2.07% [at 19 µM]
same,Potency,[11],inactive
same,Potency,[12],inactive
same,"activity change, negative = cytotoxicity",[13],11.1% [at 19 µM]
same,"viability change, negative = cytotoxic",[14],3.02% [at 15.8 µM]
same,activation,[16],-4.24% [at 15.8 µM]
same,"activity change, negative = cytotoxicity",[19],-2.85% [at 19 µM]
NC(=O)COCCN1CCN(C(c2ccccc2)c2ccc(Cl)cc2)CC1 (stereo not given),Potency,[20],inactive
same,Potency,[3],inactive
same,Potency,[5],inactive
same,Potency,[6],inactive
same,outcome,[7],inactive
same,Potency,[8],inactive
same,Potency,[9],inactive
same,Potency,[10],inactive
same,Potency,[11],inactive
same,Potency,[13],inactive
same,Potency,[14],inactive
same,outcome,[15],inactive
same,outcome,[16],inactive
same,outcome,[18],inactive
same,Potency,[19],inactive
CN1C(=O)N(C)C(O)C1O (stereo not given),outcome,[1],inactive
same,outcome,[2],inactive
same,Potency,[3],inactive
same,Potency,[4],inactive
same,Potency,[5],inactive
same,Potency,[6],inactive
same,outcome,[7],inactive
same,Potency,[8],inactive
same,Potency,[9],inactive
same,Potency,[10],inactive
same,Potency,[11],inactive
same,Potency,[12],inactive
same,Potency,[13],inactive
same,Potency,[14],inactive
same,outcome,[18],inactive
same,Potency,[19],inactive
CC(=O)OC/C=C(\C)CC/C=C(\C)CCC=C(C)C,outcome,[1],inactive
same,outcome,[2],inactive
same,Potency,[3],inactive
same,Potency,[4],inactive
same,Potency,[5],inactive
same,Potency,[6],inactive
same,outcome,[7],inactive
same,Potency,[8],inactive
same,Potency,[9],inactive
same,Potency,[10],inactive
same,Potency,[11],inactive
same,Potency,[12],inactive
same,Potency,[13],inactive
same,Potency,[14],inactive
same,outcome,[15],inactive
same,outcome,[17],inactive
same,outcome,[18],inactive
same,Potency,[19],inactive
CC(C)NC(=O)NC(C)C,outcome,[1],inactive
same,outcome,[2],inactive
same,Potency,[3],inactive
same,Potency,[4],inactive
same,Potency,[5],inactive
same,Potency,[6],inactive
same,outcome,[7],inactive
same,Potency,[8],inactive
same,Potency,[9],inactive
same,Potency,[10],inactive
same,Potency,[11],inactive
same,Potency,[12],inactive
same,Potency,[13],inactive
same,outcome,[15],inactive
same,outcome,[16],inactive
same,outcome,[17],inactive
same,outcome,[18],inactive
same,Potency,[19],inactive
CC(=O)Nc1c(I)cc(I)c(C(=O)O)c1I,Potency,[20],inactive
same,Potency,[3],inactive
same,Potency,[5],inactive
same,Potency,[6],inactive
same,Potency,[9],inactive
same,Potency,[10],inactive
same,Potency,[11],inactive
same,Potency,[12],inactive
same,Potency,[13],inactive
same,Potency,[14],inactive
same,outcome,[15],inactive
same,outcome,[16],inactive
same,Potency,[19],inactive
